Compounds without any hit were thinned out: in the full panel of roughly 83,000, 20% have a hit.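 Values shown are percent growth following 48 h exposure of cells in 96-well plates to a single concentration of compound; below 10 was considered active.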 Active and inactive are the calls of the source.
How the values were obtained:
Test in all cases: NCI-60 one-dose screen, 48 h (100 = growth as untreated, 0 = no growth, -100 = all killed)
[1] = test system: SK-MEL-2 melanoma; details: 10 µM unless noted
[2] = test system: EKVX NSCLC; details: 10 µM unless noted
[3] = test system: UO-31 renal; details: 10 µM unless noted
[4] = test system: TK-10 renal; details: 10 µM unless noted
[5] = test system: ACHN renal; details: 10 µM unless noted
[6] = test system: CAKI-1 renal; details: 10 µM unless noted
[7] = test system: A498 renal; details: 10 µM
[8] = test system: CCRF-CEM leukemia; details: 10 µM unless noted
[9] = test system: MOLT-4 leukemia; details: 10 µM unless noted
[10] = test system: SR leukemia; details: 10 µM unless noted
[11] = test system: RPMI-8226 leukemia; details: 10 µM unless noted
[12] = test system: OVCAR-8 ovarian; details: 10 µM unless noted
[13] = test system: OVCAR-5 ovarian; details: 10 µM unless noted
[14] = test system: OVCAR-4 ovarian; details: 10 µM unless noted
[15] = test system: SK-OV-3 ovarian; details: 10 µM unless noted
[16] = test system: OVCAR-3 ovarian; details: 10 µM unless noted
[17] = test system: HS 578T breast; details: 10 µM unless noted
[18] = test system: HL-60(TB) leukemia; details: 10 µM unless noted
[19] = test system: IGROV1 ovarian; details: 10 µM unless noted
[20] = test system: SN12C renal; details: 10 µM unless noted

Measured: growth

C#Cc1ccc2c(c1)C(c1ccccc1)=NCC(=O)N2C
active: [16] 9.19%
inactive: [1] 25.5% | [2] 50.2% | [3] 67.8% | [4] 66.1% | [5] 52% | [6] 51.3% | [7] 26.7% | [8] 48.9% | [9] 39.5% | [10] 38.3% | [11] 64.5% | [12] 63.3% | [13] 85.5% | [14] 90.9% | [15] 31.6% | [17] 56.4%

COc1ccc(C(O)(C(=O)O)c2ccc(OC)cc2)cc1
inactive: [1] 78.8% | [2] 85% | [3] 87.6% | [4] 88.2% | [5] 85.8% | [6] 100% | [7] 95.3% | [18] 96.9% | [8] 79.8% | [9] 87.1% | [10] 102% | [12] 93.3% | [13] 103% | [14] 97.8% | [15] 99.1% | [19] 87.5% | [16] 106% | [17] 94.6%

CC[C@H](C)[C@@H]([C@@H](CC(=O)N1CCC[C@H]1[C@H](OC)[C@@H](C)C(=O)N[C@H](C)[C@@H](O)c1ccccc1)OC)N(C)C(=O)[C@@H](NC(=O)[C@@H](NC)C(C)C)C(C)C
inactive: [1] 41.8% | [2] 41.7% | [20] 36.7% | [3] 40.6% | [5] 29.3% | [8] 20.8% | [9] 18.3% | [10] 13.8% | [11] 26.5% | [12] 21% | [13] 60.9% | [14] 36.2% | [15] 14.1% | [19] 18.1% | [17] 28.9%
active: [7] -11.7% | [18] -20.2%

CCC(O)(CN)c1ccccc1 (stereo not given)
inactive: [1] 97.7% | [2] 98.3% | [3] 89.7% | [4] 101% | [5] 105% | [6] 96.3% | [7] 86.7% | [18] 101% | [8] 90.1% | [9] 105% | [11] 102% | [12] 97% | [13] 105% | [14] 111% | [15] 98.4% | [19] 97.9% | [16] 114% | [17] 102%

CC1=C([Te]c2ccc(O)cc2)C(=O)c2ccccc2C1=O
active: [2] -57% | [5] 5.62% | [6] -93.3% | [7] -25.8% | [18] -38% | [8] -13.4% | [9] -17% | [10] -14.8% | [14] -32.9% | [15] -15.5% | [19] -27% | [16] -63.7% | [17] 8.43%
inactive: [1] 31.2% | [20] 11.5% | [4] 36.1% | [12] 13.6% | [13] 11.8%

CCOC(=O)[C@@H](C)C[C@H](Cc1ccccc1)NC(=O)c1csc([C@@H](C[C@H](C(C)C)N(C)C(=O)[C@H](CC)NC(=O)[C@H]2CCCCN2C)OC(C)=O)n1
active: [7] -13.5% | [18] -26.4% | [8] 3.51% | [9] 9.18% | [10] 6.66% | [12] 5.75% | [16] -6.1% | [17] 9.11%
inactive: [1] 26.8% | [2] 38.6% | [20] 19.1% | [3] 33.7% | [5] 25.9% | [11] 19.2% | [13] 31.5% | [14] 37.4% | [15] 20.9% | [19] 22.6%

Nc1ncnc2n[nH]nc12
inactive: [1] 12.5% | [2] 66.7% | [3] 35.9% | [4] 61% | [5] 46.5% | [6] 40.1% | [7] 51.4% | [18] 83.5% | [8] 80.7% | [9] 86.4% | [10] 63.1% | [11] 43.1% | [12] 57.8% | [13] 59.3% | [14] 57.6% | [15] 13.1% | [19] 52.2% | [16] 75.1% | [17] 94.7%

Cc1cc(C)c(CBr)c(C)c1
inactive: [1] 102% | [2] 103% | [3] 85.2% | [4] 98.1% | [5] 104% | [6] 99.1% | [7] 81.4% | [18] 59.7% | [8] 106% | [9] 96.3% | [10] 107% | [11] 100% | [12] 99.4% | [13] 96.6% | [14] 127% | [19] 99.2% | [16] 113% | [17] 106%

CC1=C(CCCOC(=O)[C@H](N)CC(C)C)C2=C(C)C3(CC3)[C@@](C)(O)C(=O)C2=C1
active: [1] -15.6% | [3] -42.1% | [5] -43% | [7] -74.2% | [12] 3.99% | [14] 4.85% | [15] -18.1% | [19] 2.81% | [16] -14%
inactive: [2] 35.2% | [20] 29.3% | [18] 52.3% | [8] 80% | [9] 80% | [10] 95.1% | [11] 90% | [13] 22.8% | [17] 79%

CCOP1(=O)CC(C)=C(Cl)C(P(=O)(OCC)OCC)C1 (stereo not given)
inactive: [1] 104% | [2] 109% | [20] 101% | [4] 135% | [5] 110% | [6] 110% | [7] 103% | [18] 107% | [9] 106% | [11] 107% | [12] 84.3% | [13] 82.9% | [14] 92.4% | [15] 98.8% | [16] 94.5% | [17] 103%

CC[C@H](C)[C@H](NC(=O)N[C@@H](C)c1ccccc1)C(=O)N(C)[C@H](C[C@@H](OC(C)=O)c1nc(C(=O)N[C@@H](Cc2ccccc2)C[C@H](C)C(=O)OC)cs1)C(C)C
inactive: [2] 36.7% | [20] 39.9% | [3] 28.5% | [5] 21.5% | [8] 10.7% | [9] 21.7% | [11] 16.1% | [12] 11.6% | [13] 17.8% | [14] 37.1% | [15] 36.1% | [19] 24.1%
active: [1] -14.9% | [7] -4.53% | [18] -16.9% | [10] 3.11% | [16] -36.6% | [17] 0.903%

CCCCC1(CCC)C(=O)NC(=S)NC1=O
inactive: [1] 91.2% | [2] 102% | [3] 85.7% | [4] 118% | [5] 94.8% | [6] 97.2% | [8] 115% | [9] 96.8% | [10] 126% | [11] 104% | [12] 128% | [13] 102% | [14] 95.9% | [15] 109% | [19] 87.9% | [16] 93.3% | [17] 111%

Nc1ccc(-c2nc3cc(F)ccc3[se]2)cc1F
inactive: [1] 97.7% | [2] 49.2% | [20] 83% | [3] 38.5% | [5] 30.3% | [7] 13.5% | [18] 64.9% | [9] 63.5% | [10] 15.5% | [11] 63.2% | [12] 92.3% | [13] 47.9% | [14] 65.8% | [15] 55.1% | [19] 38.7% | [16] 81% | [17] 103%

CCC1(C)CC(CCNCc2ccccc2O)(c2ccc(C)cc2)CCO1 (stereo not given)
inactive: [1] 104% | [20] 105% | [3] 101% | [4] 106% | [5] 102% | [6] 106% | [7] 103% | [18] 97.3% | [8] 103% | [9] 101% | [10] 96% | [11] 98.2% | [12] 103% | [13] 100% | [14] 100% | [15] 112% | [19] 95.6% | [16] 105% | [17] 104%

CN1CCC(O)(c2ccc(F)cc2)C(C(=O)c2ccc(F)cc2)C1 (stereo not given)
active: [11] -9.61%
inactive: [1] 91.2% | [20] 104% | [3] 84.7% | [4] 110% | [5] 101% | [6] 104% | [7] 104% | [18] 134% | [8] 85.2% | [9] 94.2% | [12] 102% | [13] 93.2% | [14] 102% | [15] 102% | [19] 96.3% | [16] 111% | [17] 101%

CC(=O)O[C@H]1CC[C@@]2(C)C(=CC[C@H]3[C@@H]4C[C@@H](N5CC5)[C@H](C(C)=O)[C@@]4(C)CC[C@@H]32)C1
inactive: [1] 103% | [20] 88.9% | [3] 104% | [4] 105% | [5] 83.1% | [6] 89.3% | [7] 98.7% | [18] 92.4% | [8] 78% | [9] 63.4% | [10] 58.6% | [11] 79.3% | [12] 88.5% | [13] 99.5% | [14] 80.3% | [15] 99.9% | [19] 86.2% | [16] 109% | [17] 98%

From PubChem BioAssay (NCI)
